Compound activity: PubChem, National Center for Advancing Translational Sciences (NCATS)
Only some compounds are listed: those with a hit (about 19% of all), similar ones and a draw of the others.
SW480 rereplic – A quantitative high throughput screen for small molecules that induce DNA re-replication in SW480 colon adenocarcinoma cells. SW480 DNA re-replication, Hoechst DNA content imaging, 48 h. Potency, µM (titrated, usually from 46.1 µM), for the others: top-dose re-replication activation, hits mostly activators. 340,000 compounds, 1.8% hits. AID 624297, 2012; note: potency is the fitted concentration of half-maximal effect; % of control where 0% means no effect; nearly all actives have a fitted effect of over 55% in size
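Hoechst fluorescence of nuclei (405 nm excitation, 500-530 nm emission) measured by plate-scanning imager after 48 hr compound exposure at 37 C; re-replication scored as increased number of nuclei with elevated intensity.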
MCF10A rereplic – A quantitative high throughput screen for small molecules that induce DNA re-replication in MCF 10a normal breast cells; MCF 10A DNA re-replication, Hoechst nuclear intensity, 48 h; Potency, µM (highest dose often 46.1 µM), inactives show top-dose activity, positive = re-replication, actives largely listed as activators; 350,000 compounds, 2.9% hits; AID 624296, 2012; note: potency is the fitted concentration of half-maximal effect; % of control where 0% means no effect; nearly all actives have a fitted effect of over 50% in size
Chronic BCR inh – qHTS Assay to Find Inhibitors of Chronic Active B-Cell Receptor Signaling | 340,000 compounds, 0.05% hits | ABC-DLBCL IkBa-CBG/CBR reporter, luminescence ratio, 4 h | Potency, µM (top dose mostly 46.1 µM), inactives show at the highest dose activity change, negative = inhibition, usual class: inhibitors | AID 493014, 2011; active = well fitted inhibition curve with a large enough effect in the signal ratio, with a control signal flat, not every such curve was filed as active; inconclusive = small, poorly fitted or top-dose-only effect, or effect the other way, or a change in a side signal; the % refers to the signal ratio;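 note: potency is the fitted concentration of half-maximal effect; plate controls were basal doxycycline-induced cells for no effect and cells given 10 µM MG132 for full effect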
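Compounds up to 46 uM were incubated four hours with TMD8 cells whose green CBG68 luciferase is fused to IkappaBalpha; red CBR luminescence normalised the signal, and concentration-effect curves were fitted to fusion, red and ratio data.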
DT40 TDP1 no CPT – qHTS for Inhibitors of human tyrosyl-DNA phosphodiesterase 1 (TDP1): qHTS in cells in absence of CPT; Potency, µM (titrated, usually from 46.2 µM), for inactives: top-dose activity change, negative = growth inhibition, most hits filed as inhibitors; 420,000 compounds, 15% hits; DT40 Tdp1-/- hTDP1 cells, no CPT, ATP luminescence, 48 h; note: potency is the fitted concentration of half-maximal effect; % is set by controls: 0 for no effect and ±100 for the full control effect; nearly all actives have a fitted effect of over 55% in size
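Readout: luminescence from CellTiter-Glo after 30 min in the dark at RT. Cells: DT40 Tdp1-/- with stable hTDP1, 400/well. Exposure: compounds alone, ≥48 hr, 37 °C.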
TDP1 cell CPT – qHTS for Inhibitors of human tyrosyl-DNA phosphodiesterase 1 (TDP1): qHTS in cells in presence of CPT. chicken DT40 Tdp1-/-;hTDP1 cells + 20 nM CPT, ATP luminescence, 48 h. Potency, µM (doses to about 46.2 µM), for the others: at the top dose activity change, negative = growth inhibition, most hits filed as inhibitors. 420,000 compounds, 12% hits; note: potency is the fitted concentration of half-maximal effect; % is set by controls: 0 for no effect and ±100 for the full control effect; nearly all actives have a fitted effect of over 55% in size
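Cell growth measured by CellTiter-Glo luminescence after a minimum 48 h, 37 C compound exposure with 20 nM CPT in Tdp1-knockout DT40 cells stably expressing hTDP1, seeded 400/well; qHTS titration format.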
IL-1B inflam inh – qHTS for Inhibitors of Inflammasome Signaling: IL-1-beta AlphaLISA Primary Screen; THP-1 LPS/ATP IL-1B secretion, AlphaLISA, 16 h; hits give low values; activity change, % at 57.5 µM; 360,000 compounds, 4.7% hits; AID 743279, 2014; in the data active = activity change below about -50%; inconclusive = mostly about -30% to -49%; note: % is set by controls: 0 for no effect and ±100 for the full control effect
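THP-1 cells pretreated 1 hr with compounds (up to 57.5 uM final), then stimulated with LPS (250 ng/mL final) plus ATP (1.25 mM final); secreted IL-1B measured by AlphaLISA after 16 hr, decreased signal indicating inhibition.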
* marks the source's active call; other numbers are inactive results; [ ] = dose if it differs, or a comment. Unless noted, calls come from the whole dose curve; as a rule, active = well fitted curve in the direction sought with a large enough effect; inconclusive = small, poorly fitted or top-dose-only effect, or another doubt; inactive = no such curve, though single readings can be large; an effect the other way counts as inactive or inconclusive.

How did CCN1CCCC1CN(Cc1cc2cc(C)cc(C)c2[nH]c1=O)C(=O)Nc1ccccc1OC (centres undefined) do in these assays?
SW480 rereplic: 5%; MCF10A rereplic: -2%; Chronic BCR inh: -3%; DT40 TDP1 no CPT: 21µM*; TDP1 cell CPT: 13µM*; IL-1B inflam inh: inconclusive

Results for CCc1ccc(C(O)c2ncc(-c3cccc(C(F)(F)F)c3)[nH]2)cc1 (centres undefined) ?
DT40 TDP1 no CPT: 23µM*; TDP1 cell CPT: inconclusive; IL-1B inflam inh: -4

What do the screens show for `CC(C)(C)C1CCc2[nH]c3ccccc3c(=O)c2C1` (centres undefined)?
SW480 rereplic: -3%; MCF10A rereplic: 5%; Chronic BCR inh: -1%; DT40 TDP1 no CPT: 21µM*; TDP1 cell CPT: 23µM*; IL-1B inflam inh: -24

How did CSc1cccc(NC(=O)C2(S(=O)(=O)c3ccc(C)cc3)CC2)c1 do in these assays?
SW480 rereplic: 4%; MCF10A rereplic: 0%; Chronic BCR inh: inconclusive; DT40 TDP1 no CPT: -21%; TDP1 cell CPT: 0%; IL-1B inflam inh: -9

Results for CC1(C)CC(=O)C2=C(C1)NC(=O)CC2 ?
DT40 TDP1 no CPT: 12%; TDP1 cell CPT: -3%; IL-1B inflam inh: -2

What do the screens show for `COc1ccccc1CNC(=O)c1ccc(-c2nc(CS(=O)c3ccc(C)cc3)c(C)o2)cc1` (centres undefined)?
DT40 TDP1 no CPT: 13µM*; TDP1 cell CPT: inconclusive

How did CCc1nc2ccc(C(=O)NCc3ccccc3OC)cn2c1N(CC)CCN(C)C do in these assays?
DT40 TDP1 no CPT: -9%; TDP1 cell CPT: -3%; IL-1B inflam inh: inconclusive

Results for COc1cc(-c2nc(-c3ccccc3)c(-c3ccc(F)cc3)[nH]2)cc2c1OCO2 ?
SW480 rereplic: 15%; MCF10A rereplic: inconclusive; Chronic BCR inh: inconclusive; DT40 TDP1 no CPT: inconclusive; TDP1 cell CPT: inconclusive; IL-1B inflam inh: -3

How did CC(CCN1C(Nc2ccccc2)=NC[C@@H]1C)c1ccccc1 (some centres undefined) do in these assays?
SW480 rereplic: 1%; MCF10A rereplic: 2%; Chronic BCR inh: -11%; DT40 TDP1 no CPT: 12µM*; TDP1 cell CPT: 23µM*; IL-1B inflam inh: -5

How did CCOC(=O)c1cc(-c2cccc([N+](=O)[O-])c2)n[nH]1 do in these assays?
SW480 rereplic: 2%; MCF10A rereplic: -2%; Chronic BCR inh: -1%; DT40 TDP1 no CPT: -10%; TDP1 cell CPT: -1%; IL-1B inflam inh: 5

Results for Cc1cccc(OC(C)C(=O)N2CCC(c3nc4ccccc4o3)CC2)c1C (centres undefined) ?
DT40 TDP1 no CPT: 23µM*; TDP1 cell CPT: inconclusive

What do the screens show for `CC(C)Cc1ccc(C(C)C(N)=NCCc2ccccc2)cc1` (centres undefined)?
SW480 rereplic: 6.5µM*; MCF10A rereplic: inconclusive; Chronic BCR inh: inconclusive; DT40 TDP1 no CPT: 21µM*; TDP1 cell CPT: inconclusive; IL-1B inflam inh: -91*

What do the screens show for `COc1cc(C(=O)NCCc2csc(-c3ccc(Cl)cc3)n2)cc(OC)c1OC`?
DT40 TDP1 no CPT: 21µM*; TDP1 cell CPT: inconclusive

What do the screens show for `Cc1noc2ncnc(Sc3ccc(Br)cc3)c12`?
SW480 rereplic: 14%; MCF10A rereplic: 13µM*; Chronic BCR inh: inconclusive; DT40 TDP1 no CPT: 9.2µM*; TDP1 cell CPT: 2.6µM*; IL-1B inflam inh: -101*

Results for Cc1ccccc1NC(=O)CSc1nc(-c2ccccc2)cn1-c1ccccc1F ?
Chronic BCR inh: inconclusive; DT40 TDP1 no CPT: 23µM*; TDP1 cell CPT: inconclusive

How did Cc1cccc(N2CCN(C(=O)c3[nH]c(C(F)(F)F)nc3-c3ccccc3)CC2)c1C do in these assays?
DT40 TDP1 no CPT: 1.3µM*; TDP1 cell CPT: 1.3µM*; IL-1B inflam inh: 128

Results for CN1CCN(C(=O)Nc2cccc(-c3ccccc3)c2)CC1 ?
SW480 rereplic: 16µM*; MCF10A rereplic: inconclusive; Chronic BCR inh: -2%; DT40 TDP1 no CPT: -13%; TDP1 cell CPT: -7%; IL-1B inflam inh: -1

How did CCCOC(=O)c1ccc(NC(=O)c2ccccc2[N+](=O)[O-])cc1 do in these assays?
SW480 rereplic: -22%; MCF10A rereplic: -4%; Chronic BCR inh: inconclusive; DT40 TDP1 no CPT: -10%; TDP1 cell CPT: inconclusive; IL-1B inflam inh: -30

What do the screens show for `COCCn1c(SCC(=O)Nc2ccccc2OC)nc2c(oc3ccccc32)c1=O`?
SW480 rereplic: -17%; MCF10A rereplic: 3%; Chronic BCR inh: -11%; DT40 TDP1 no CPT: inconclusive; TDP1 cell CPT: inconclusive; IL-1B inflam inh: -22

How did COc1ccc(NC(=O)c2c(NCc3ccc(N(C)C)cc3)sc3c2CCC3)cc1 do in these assays?
Chronic BCR inh: 12%; DT40 TDP1 no CPT: 10µM*; TDP1 cell CPT: 13µM*

What do the screens show for `CN(CC(=O)Nc1ccccc1Cl)C(=O)c1ccc(N2C(=O)CCC2=O)cc1`?
SW480 rereplic: 1%; MCF10A rereplic: 0%; Chronic BCR inh: 3%; DT40 TDP1 no CPT: 3%; TDP1 cell CPT: 3%; IL-1B inflam inh: 5

Results for O=C(Nc1ccc([N+](=O)[O-])cc1)C(Cc1ccccc1)N1C(=O)c2cccc3cccc(c23)C1=O (centres undefined) ?
SW480 rereplic: 18µM*; MCF10A rereplic: 12µM*; Chronic BCR inh: 6%; DT40 TDP1 no CPT: 5.2µM*; TDP1 cell CPT: inconclusive; IL-1B inflam inh: 55

What do the screens show for `COc1cc(C)ccc1S(=O)(=O)NC(=O)C1(C)CCN1C(=O)C1(c2ccc(Cl)cc2)CCC1` (centres undefined)?
DT40 TDP1 no CPT: 3%; TDP1 cell CPT: -4%; IL-1B inflam inh: 24

How did O=C(NCc1ccccc1)c1onc(CS(=O)(=O)c2ccc(Cl)cc2)c1C(=O)NCc1ccccc1 do in these assays?
SW480 rereplic: -11%; MCF10A rereplic: inconclusive; Chronic BCR inh: -1%; DT40 TDP1 no CPT: -20%; TDP1 cell CPT: -18%; IL-1B inflam inh: 8
